# Values joined by “and” are separate entries in the source; they are usually repeats but may differ in a detail not shown here. Equal entries are not always repeated. Records with an inconclusive call do not appear. A call without a number means that no potency is given here. Active and inactive are the calls of the source. Calls come from the whole dose curve; as a rule, active = well fitted cell-killing curve with a large enough effect in the repeat runs; inconclusive = weak or mixed curves, or effect the other way; inactive = flat fitted curve, though single readings scatter.
# Assay: cAMP Responsive Elements (CRE) small molecule antagonists, cell-based qHTS assay: qHTS cell viability counter screen (AID 2060913); note: nearly all actives have a fitted effect of over 40% in size
# Conditions: CRE-bla HEK293T viability, CellTiter-Glo luminescence, 5 h; series mostly up to 92.4 µM
# How it was run: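 Viability of NKH477-stimulated (0.25 uM final) CRE-bla HEK293T cells is measured by CellTiter-Glo luminescence following 3 hrs compound exposure at 37 C.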
# Potency is the fitted concentration of half-maximal effect.
row,SMILES,Potency
1,O=C1Cc2cc(CCN3CCN(c4nsc5ccccc45)CC3)c(Cl)cc2N1,inactive
2,CC(C)(C)C1=CC(=O)C=C(C(C)(C)C)C1=O,inactive
3,C=CCN(CC=C)CC=C,inactive
4,O=C(O)c1cccc(C(=O)O)c1C(=O)O,inactive
5,CC(N=C(NC#N)Nc1ccncc1)C(C)(C)C (stereo not given),inactive
6,CO[C@@]12[C@H](COC(N)=O)C3=C(C(=O)C(C)=C(N)C3=O)N1C[C@@H]1N[C@@H]12,inactive
7,CC1CCCCN1CCCOC(=O)c1ccc(OC2CCCCC2)cc1 (stereo not given),inactive
8,Cc1cc(O)c(Cl)c(C)c1Cl,inactive
9,CCN(CC)CCOc1ccc(C(O)(Cc2ccc(Cl)cc2)c2ccc(C)cc2)cc1 (stereo not given),26.6 µM (active)
10,C[n+]1ccn(CCO)c1,inactive
11,COC(=O)[C@H]1[C@H]2C[C@@H]3c4[nH]c5cc(OC)ccc5c4CCN3C[C@H]2C[C@@H](OC(=O)COc2ccc(OC)cc2)[C@@H]1OC,inactive
12,CO[Si](CCCNc1ccccc1)(OC)OC,inactive
13,C=C(C)C(=O)OCCCCCCCC(C)C,inactive
14,CNC(=O)NC,inactive
15,C=C1c2cccc(O)c2C(O)=C2C(=O)[C@]3(O)C(O)=C(C(N)=O)C(=O)[C@@H](N(C)C)[C@@H]3[C@@H](O)[C@H]12,inactive
16,O=C[O][Al]([O]C=O)[O]C=O,inactive
17,Cc1ncc([C@@H](CCCCCCc2ccc3c(n2)NCCC3)CC(=O)O)cn1,inactive
18,CCCCCC=O,inactive
19,CCOC(=O)[C@H](CCc1ccccc1)N[C@@H](C)C(=O)N1[C@H](C(=O)O)C[C@@H]2CCC[C@@H]21,inactive
20,CCCCCCCCCCCCCC[P+](CCCC)(CCCC)CCCC,60.8 µM (active) and 28.5 µM (active)

row,SMILES,Potency
1,C=C(C)C(=O)OCCC[Si](OC)(OC)OC,inactive
2,CCCCCCCCC(=O)Cl,inactive
3,CCOC(=O)[C@H](CCc1ccccc1)N[C@H]1CS[C@H](c2cccs2)CN(CC(=O)O)C1=O,inactive
4,Cc1ccc(C=O)s1,inactive
5,Nc1cc(S(=O)(=O)O)ccc1O,inactive
6,CC(COC(=O)c1ccccc1)OC(=O)c1ccccc1 (stereo not given),inactive
7,C[C@H](O)C(=O)Nc1c(I)c(C(=O)NC(CO)CO)c(I)c(C(=O)NC(CO)CO)c1I,inactive
8,C[C@]12CCC(=O)C=C1CC[C@@H]1[C@@H]2CC[C@@]2(C)[C@H]1CC[C@]2(O)C(=O)CO,inactive
9,CCCCCCOC(=O)C(C)CC (stereo not given),inactive
10,NC(=O)c1cnccn1,inactive
11,Nc1ccc(N)c2ccccc12,inactive
12,O=C(O)C(S)C(S)C(=O)O (stereo not given),inactive
13,CCCCC/C=C\C=C\C(=O)OCC,inactive
14,CCN1C=CN(C)C1C (stereo not given),inactive
15,Cc1ccc2c(n1)Oc1ccc(C(C)C(=O)OCC(=O)N(C)C)cc1C2 (stereo not given),inactive
16,CC(C)OC(=O)c1cc(C(=O)OC(C)C)cc([N+](=O)[O-])c1,inactive
17,CCc1c(C(=O)NN2CCCCC2)nn(-c2ccc(Cl)cc2Cl)c1-c1ccc(Br)cc1,inactive
18,CCCCN1C(=O)[C@@H]([C@H](O)C2CCCCC2)NC(=O)C12CCN(Cc1ccc(Oc3ccc(C(=O)O)cc3)cc1)CC2,inactive
19,CCCCCCCCCCCCCCBr,inactive
20,Clc1sc(Cl)c(Cl)c1Cl,inactive

# From PubChem BioAssay (Tox21)
